Laboratory results taken from PubChem BioAssay (Tox21).
“And” between values parts separate entries of the source, which are not always exact repeats. Equal entries are not always repeated. Inconclusive results are not listed. A call without a number means that no potency is given here. A structure can be active in one record and inactive in another. The source made the active and inactive calls. Unless noted, calls follow the shape of the dose curve; as a rule, active = well fitted curve in the direction sought with a large enough effect in the repeat runs; inconclusive = weak or mixed curves; inactive = no such curve, though single readings can be large; an effect the other way counts as inactive or inconclusive.

Assays:
[1] = qHTS assay to identify small molecule antagonists of the estrogen receptor alpha (ER-alpha) signaling pathway using the BG1 cell line in the presence of 0.1 nM 17-beta-estradiol - cell viability counter screen (AID 1259241); also: nearly all actives have a fitted effect of over 40% in size; also: potency is read from the fitted curve at half-maximal effect
Procedure, shortened: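 Live-cell protease activity (CellTiter-Fluor fluorescence, 30 min) was read in the same wells after VM7Luc4E2 cells had been exposed to compounds with 0.1 nM 17beta-estradiol for 22 hr at 37C.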

[2] = qHTS assay to identify small molecule antagonists of the androgen receptor (AR) signaling pathway using the MDA cell line in the presence of 0.5 nM R1881 - cell viability counter screen (AID 1259242); also: nearly all actives have a fitted effect of over 45% in size; also: potency is read from the fitted curve at half-maximal effect
Procedure, shortened: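 Human breast carcinoma MDA-kb2 cells, cultured without CO2, receive compounds alongside 0.5 nM (final) R1881 agonist. After 16 hr at 37C, viability is taken as live-cell protease signal.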

[3] = qHTS assay to identify small molecule phospholipidosis (PLD) inducers (AID 1259344; active = well fitted curve in the direction sought with a large enough effect; an effect the other way counts as inactive or inconclusive)
Procedure, shortened: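 After 4 h attachment on collagen I, HepG2 cells were dosed with compound alongside LipidTOX Red, kept 24 h at 37 C, fixed, and imaged for lamellar phospholipid pits.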

[4] = qHTS assay to identify small molecule HDAC inhibitors (AID 1259364);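 also: wild-type HCT-116 cells with endogenous class I/II HDAC activity; top concentration of the series differs between compounds; nearly all actives have a fitted effect of over 45% in size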
Procedure, shortened: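 After a 2 hr compound incubation (37C, 5% CO2), HCT-116 cells seeded at 1,500/well the day before received HDAC-Glo reagent; signal read as luminescence after 30 min at room temperature.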

[5] = qHTS assay to identify small molecule HDAC inhibitors - cell viability counter screen (AID 1259365); also: series mostly up to about 92 µM; nearly all actives have a fitted effect of over 50% in size
Procedure, shortened: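 HCT-116 (wild type), 1,500 cells/well, overnight 37C/5% CO2; compound in DMSO 2hr; CellTiter-Glo 30min RT; luminescence read.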

[6] = qHTS assay to identify small molecule agonists of the sonic hedgehog signaling (Shh) pathway - cell viability counter screen (AID 1259366); also: nearly all actives have a fitted effect of over 50% in size; also: potency is read from the fitted curve at half-maximal effect
Procedure, shortened: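 CellTiter-Fluor fluorescence read-out, 1 hr at 37C, added after 23hr compound exposure. Cells: 3T3 Gli1-Luc, an NIH/3T3 clone with stably integrated Gli1-Luc reporter, plated 4hr before compound.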

[7] = qHTS assay to identify small molecule antagonists of the sonic hedgehog signaling (Shh) pathway - cell viability counter screen (AID 1259367); also: nearly all actives have a fitted effect of over 55% in size; also: potency is read from the fitted curve at half-maximal effect
Procedure, shortened: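 Conditioned medium drove Shh signaling in 3T3 Gli1-Luc cells exposed to compounds at 37C and 5% CO2. Viability was determined from CellTiter-Fluor fluorescence, with reagent incubated 1 hr after 23 hr of treatment.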

[8] = qHTS assay to identify small molecule agonists of the sonic hedgehog signaling (Shh) pathway (AID 1259368; calls by dose curve;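 also: NIH/3T3-derived 3T3Gli1-Luc cells carrying a stable Gli1-driven firefly luciferase reporter; series mostly up to about 92 µM; nearly all actives have a fitted effect of over 15% in size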)
Procedure, shortened: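 Stable NIH/3T3 Gli1-Luc reporter clone; 24 hr cpd exposure after a 4 hr settling period; luminescence endpoint.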

[9] = qHTS assay to identify small molecule antagonists of the sonic hedgehog signaling (Shh) pathway (AID 1259369; calls by dose curve; also: nearly all actives have a fitted effect of over 45% in size; also: potency is read from the fitted curve at half-maximal effect)
Procedure, shortened: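 Gli1 transcriptional reporter (firefly Luc) in NIH/3T3 background, conditioned-medium activated. 24hr exposure, luminescence endpoint.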

[10] = biological target: Estrogen receptor beta (Homo sapiens) (UniProt Q92731); experiment: qHTS assay to identify small molecule antagonists of the estrogen receptor beta (ER-beta) signaling pathway (AID 1259378; active = well fitted inhibition curve with a large enough effect in the signal ratio in the repeat runs, not every such curve was filed as active; the % refers to the signal ratio)
Sequence of Estrogen receptor beta (Homo sapiens) (Q92731 whole entry, looked up): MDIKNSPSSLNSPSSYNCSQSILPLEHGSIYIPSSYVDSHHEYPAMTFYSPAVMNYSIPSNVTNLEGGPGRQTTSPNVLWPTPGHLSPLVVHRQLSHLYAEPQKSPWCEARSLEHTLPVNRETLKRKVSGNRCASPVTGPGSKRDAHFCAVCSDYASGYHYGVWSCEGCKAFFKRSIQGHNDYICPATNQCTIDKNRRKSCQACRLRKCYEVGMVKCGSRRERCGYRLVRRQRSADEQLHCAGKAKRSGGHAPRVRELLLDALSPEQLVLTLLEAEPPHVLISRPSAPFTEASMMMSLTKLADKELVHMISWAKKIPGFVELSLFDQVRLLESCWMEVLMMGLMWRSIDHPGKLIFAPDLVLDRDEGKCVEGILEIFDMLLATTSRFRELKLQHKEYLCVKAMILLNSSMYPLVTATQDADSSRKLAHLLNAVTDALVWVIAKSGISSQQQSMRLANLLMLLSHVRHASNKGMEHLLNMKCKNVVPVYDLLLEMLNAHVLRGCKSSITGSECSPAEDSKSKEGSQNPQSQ
Procedure, shortened: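 ER-beta-UAS-bla HEK293T (GripTite) cells in 2% charcoal-stripped FBS medium were preincubated 6 hr at 37C, dosed with compound, then stimulated with 1 nM E2 (final) for 16 hr; beta-lactamase reporter read by B/G FRET fluorescence after 2 hr substrate loading.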

[11] = qHTS assay to identify small molecule agonists of the androgen receptor (AR) signaling pathway in the presence of an antagonist - cell viability counter screen (AID 1259379); also: nearly all actives have a fitted effect of over 25% in size; also: potency is read from the fitted curve at half-maximal effect
Procedure, shortened: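 Counter screen for cell viability run in parallel with the AR agonist-mode luciferase assay. MDA-kb2 cells were co-treated with nilutamide (3.0uM final) and compounds, then incubated 16 hr at 37C, and CellTiter-Fluor fluorescence was measured.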

[12] = qHTS assay to identify small molecule agonists of the estrogen receptor beta (ER-beta) signaling pathway - cell viability counter screen (AID 1259380); also: nearly all actives have a fitted effect of over 30% in size; also: potency is read from the fitted curve at half-maximal effect
Procedure, shortened: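 In this qHTS counter screen, HEK293T cells carrying an ER-beta/UAS beta-lactamase reporter, grown in 2% charcoal-stripped FBS, received compound for 16 hr; ATP-based CellTiter-Glo luminescence was then read after 30 min at room temperature.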

[13] = biological target: Androgen receptor (Homo sapiens) (UniProt P10275); experiment: qHTS assay to identify small molecule agonists of the androgen receptor (AR) signaling pathway in the presence of an antagonist (AID 1259381; calls by dose curve; also: nearly all actives have a fitted effect of over 15% in size)
Sequence of Androgen receptor (Homo sapiens) (P10275 whole entry, looked up): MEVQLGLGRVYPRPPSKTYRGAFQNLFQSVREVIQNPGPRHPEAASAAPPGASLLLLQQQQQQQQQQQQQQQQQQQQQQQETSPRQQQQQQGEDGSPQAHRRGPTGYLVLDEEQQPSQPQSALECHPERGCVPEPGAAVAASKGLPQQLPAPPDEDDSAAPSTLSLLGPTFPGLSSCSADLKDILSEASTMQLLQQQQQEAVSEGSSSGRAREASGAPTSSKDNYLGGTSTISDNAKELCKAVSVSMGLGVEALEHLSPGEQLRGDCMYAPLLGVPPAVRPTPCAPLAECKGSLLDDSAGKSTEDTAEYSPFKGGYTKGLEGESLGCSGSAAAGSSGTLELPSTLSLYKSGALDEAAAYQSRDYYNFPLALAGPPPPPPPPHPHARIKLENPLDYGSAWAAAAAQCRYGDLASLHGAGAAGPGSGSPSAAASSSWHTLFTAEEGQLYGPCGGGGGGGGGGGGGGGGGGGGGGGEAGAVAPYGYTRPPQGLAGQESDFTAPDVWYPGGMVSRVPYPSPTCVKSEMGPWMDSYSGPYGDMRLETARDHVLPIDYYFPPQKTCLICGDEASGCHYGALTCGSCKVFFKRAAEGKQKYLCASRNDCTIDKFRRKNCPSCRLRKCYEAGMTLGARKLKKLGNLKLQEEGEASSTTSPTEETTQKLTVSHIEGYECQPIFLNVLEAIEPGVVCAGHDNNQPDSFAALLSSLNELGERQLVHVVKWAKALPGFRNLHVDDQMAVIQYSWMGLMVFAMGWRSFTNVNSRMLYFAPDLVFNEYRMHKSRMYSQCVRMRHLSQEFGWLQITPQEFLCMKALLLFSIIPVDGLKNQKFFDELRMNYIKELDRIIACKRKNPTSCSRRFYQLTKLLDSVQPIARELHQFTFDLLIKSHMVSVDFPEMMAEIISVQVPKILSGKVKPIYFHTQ
Procedure, shortened: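 AR antagonist background: nilutamide 3.0uM final. Cell line: MDA-kb2, MMTV-driven luciferase, responsive to both AR and GR. Exposure 16hr, 37C, no CO2; ONE-Glo luminescence.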

[14] = qHTS assay to identify small molecule antagonists of the estrogen receptor beta (ER-beta) signaling pathway - cell viability counter screen (AID 1259382); also: nearly all actives have a fitted effect of over 55% in size; also: potency is read from the fitted curve at half-maximal effect
Procedure, shortened: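 HEK293T ER-beta-UAS-bla, 2% charcoal-stripped FBS; compounds + 1nM E2 16 hr 37C; CellTiter-Glo luminescence, 30 min RT.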

[15] = qHTS assay to identify small molecule agonists or antagonists of the thyroid stimulating hormone receptor (TSHR) signaling pathway - wild type cell line counter screen (AID 1259384; calls by dose curve)
Procedure, shortened: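 Wild-type HEK293 cells were plated 18 h at 37 C/5% CO2, pin-dosed with compound plus Ro20-1724 medium, held 30 min at room temperature, then given cAMP-d2 and anti-cAMP-cryptate; fluorescence was read after 1 h. Fifteen concentrations, triplicate.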

[16] = biological target: Thyrotropin receptor (Homo sapiens) (UniProt P16473); experiment: qHTS assay to identify small molecule antagonists of the thyroid stimulating hormone receptor (TSHR) signaling pathway (AID 1259385; calls by dose curve; also: nearly all actives have a fitted effect of over 20% in size; also: potency is read from the fitted curve at half-maximal effect)
Sequence of Thyrotropin receptor (Homo sapiens) (P16473 whole entry, looked up): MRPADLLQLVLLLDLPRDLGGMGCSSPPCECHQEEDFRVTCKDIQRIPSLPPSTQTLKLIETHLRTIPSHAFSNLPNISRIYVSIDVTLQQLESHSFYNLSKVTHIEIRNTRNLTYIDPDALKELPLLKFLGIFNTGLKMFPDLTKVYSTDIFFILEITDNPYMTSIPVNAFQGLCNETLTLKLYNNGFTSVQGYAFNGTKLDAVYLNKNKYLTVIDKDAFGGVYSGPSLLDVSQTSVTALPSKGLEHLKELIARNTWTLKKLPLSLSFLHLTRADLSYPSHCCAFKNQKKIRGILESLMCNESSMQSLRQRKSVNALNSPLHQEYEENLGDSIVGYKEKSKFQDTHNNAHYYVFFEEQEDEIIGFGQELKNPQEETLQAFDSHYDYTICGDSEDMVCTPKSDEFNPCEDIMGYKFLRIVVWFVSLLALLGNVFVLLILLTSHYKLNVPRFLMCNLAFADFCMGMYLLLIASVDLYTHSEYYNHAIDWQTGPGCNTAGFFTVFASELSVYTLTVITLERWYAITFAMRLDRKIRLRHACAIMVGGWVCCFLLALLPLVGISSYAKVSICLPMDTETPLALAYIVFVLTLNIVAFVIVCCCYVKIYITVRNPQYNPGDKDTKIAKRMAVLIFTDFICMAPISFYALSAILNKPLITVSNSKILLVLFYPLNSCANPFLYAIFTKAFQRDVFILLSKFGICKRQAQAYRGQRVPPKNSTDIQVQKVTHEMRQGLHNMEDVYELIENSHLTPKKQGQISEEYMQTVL
Procedure, shortened: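 TSHR-HEK293 cells were plated and held 18 h at 37C/5% CO2, then given compound plus Ro20-1724 and stimulated with TSH at 1.5 ng/mL final. After 30 min at room temperature, cAMP was detected with cAMP-d2/anti-cAMP-cryptate (1 h) by fluorescence.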

[17] = qHTS assay to identify small molecule agonists of the estrogen receptor alpha (ER-alpha) signaling pathway in the presence of an antagonist - cell viability counter screen (AID 1259386);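 also: cells exposed to compounds for 22 h at 37 °C before the viability read; nearly all actives have a fitted effect of over 30% in size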; also: potency is read from the fitted curve at half-maximal effect
Procedure, shortened: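 Steps: 5-day stripped-FBS culture; seed and incubate 24hr; add ICI-182,780 (10.0nM final); pin 15-point compound titration; incubate 22hr at 37C; add CellTiter-Fluor at 21hr; read fluorescence.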

[18] = biological target: Estrogen receptor (Homo sapiens) (UniProt P03372); experiment: qHTS assay to identify small molecule antagonists of the estrogen receptor alpha (ER-alpha) signaling pathway using the BG1 cell line in the presence of 0.1 nM 17-beta-estradiol (AID 1259244); also: nearly all actives have a fitted effect of over 50% in size; also: potency is read from the fitted curve at half-maximal effect
Sequence of Estrogen receptor (Homo sapiens) (P03372 whole entry, looked up): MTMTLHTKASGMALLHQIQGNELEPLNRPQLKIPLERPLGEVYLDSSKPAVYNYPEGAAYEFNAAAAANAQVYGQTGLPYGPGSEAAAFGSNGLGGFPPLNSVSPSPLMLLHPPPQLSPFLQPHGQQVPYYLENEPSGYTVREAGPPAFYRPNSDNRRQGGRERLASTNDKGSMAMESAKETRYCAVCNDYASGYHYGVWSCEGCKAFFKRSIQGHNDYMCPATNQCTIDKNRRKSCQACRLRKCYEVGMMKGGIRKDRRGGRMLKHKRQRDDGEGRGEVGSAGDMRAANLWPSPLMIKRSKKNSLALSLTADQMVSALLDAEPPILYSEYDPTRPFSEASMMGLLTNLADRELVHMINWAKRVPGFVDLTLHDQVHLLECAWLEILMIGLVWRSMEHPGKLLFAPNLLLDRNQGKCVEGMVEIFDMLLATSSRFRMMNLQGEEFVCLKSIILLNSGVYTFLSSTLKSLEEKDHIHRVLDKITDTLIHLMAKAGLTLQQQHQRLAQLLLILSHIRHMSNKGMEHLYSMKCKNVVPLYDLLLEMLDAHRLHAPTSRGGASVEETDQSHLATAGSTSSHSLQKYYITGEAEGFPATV
Procedure, shortened: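 Seeding of stripped-serum-adapted VM7Luc4E2 cells, 24 h attachment, compound transfer, then 0.1 nM final 17beta-estradiol; after 22 h incubation, ONE-Glo reagent and luminescence reading.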

[19] = biological target: Estrogen receptor beta (Homo sapiens) (UniProt Q92731); experiment: qHTS assay to identify small molecule agonists of the estrogen receptor beta (ER-beta) signaling pathway (AID 1259377; active = well fitted activation curve with a large enough effect in the signal ratio in the repeat runs, not every such curve was filed as active; the % refers to the signal ratio)
Procedure, shortened: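 Beta-lactamase reporter readout: fluorescence of LiveBLAzer B/G FRET substrate after 2 h at room temperature, following 16 h compound treatment of ER-beta-UAS-bla HEK293T cells at 37C in 2% charcoal-stripped FBS medium.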

[20] = biological target: Estrogen receptor (Homo sapiens) (UniProt P03372); experiment: qHTS assay to identify small molecule agonists of the estrogen receptor alpha (ER-alpha) signaling pathway in the presence of an antagonist (AID 1259383; calls by dose curve; also: top concentration of the series differs between compounds; nearly all actives have a fitted effect of over 15% in size)
Procedure, shortened: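 ER-alpha agonism measured under antagonist challenge: 10.0nM ICI-182,780 (final) plus compound, 15 concentrations, 22hr, VM7Luc4E2 ERE-luciferase cells. Read by luminescence.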

Compound	Potency [1]	Potency [2]	outcome [3]	Potency [4]	Potency [5]	Potency [6]	Potency [7]	Potency [8]	Potency [9]	Potency [10]	Potency [11]	Potency [12]	outcome [13]	Potency [14]	Potency [15]	Potency [16]	Potency [17]	Potency [18]	Potency [19]	Potency [20]
Oc1ccc(Cl)cc1Cc1ccccc1	inactive	inactive	inactive	inactive	inactive	55.1 µM (active) and inactive	inactive	inactive	13.7 µM (active) and 24.6 µM (active)	inactive	inactive	54.5 µM (active) and 27.6 µM (active)	inactive	48.6 µM (active) and 52.1 µM (active)	inactive	inactive and 55.1 µM (active)	inactive	–	–	–
CCC[CH2][Sn]([Cl])([Cl])[CH2]CCC	1.74 µM (active) and 2.43 µM (active)	874 nM (active) and 611 nM (active)	–	inactive	–	276 nM (active) and 433 nM (active)	552 nM (active) and 770 nM (active)	–	196 nM (active) and 243 nM (active)	–	552 nM (active) and 1.09 µM (active)	981 nM (active) and 1.54 µM (active)	–	1.39 µM (active) and 1.54 µM (active)	–	–	1.96 µM (active) and 2.17 µM (active)	1.23 µM (active) and inactive	inactive	inactive
CC(C)(c1ccc(OCC2CO2)cc1)c1ccc(OCC2CO2)cc1 (configuration not stated)	inactive	inactive	–	inactive	inactive	inactive	inactive	–	15.6 µM (active)	–	inactive	61.9 µM (active)	inactive	43.8 µM (active) and inactive	inactive	inactive	inactive	inactive	–	inactive
CCCCCCCCCC(CC)c1ccc(S(=O)(=O)O)cc1 (configuration not stated)	inactive	inactive	inactive	inactive	inactive	inactive	inactive	inactive	inactive	–	inactive	–	–	–	–	–	inactive	–	–	–
Clc1ccc(C(Cl)(Cl)Cl)cc1	inactive	inactive	–	inactive	inactive	–	inactive	inactive	inactive	–	inactive	inactive	–	inactive	inactive	inactive	inactive	inactive	–	inactive
OCCOCCO	inactive	inactive	–	inactive	inactive	–	14.1 µM (active) and inactive	–	4.46 µM (active) and inactive	inactive	inactive	inactive	–	inactive	–	–	inactive	inactive	inactive	inactive
ClC(Cl)(Cl)c1ccccc1	inactive	inactive	–	inactive	inactive	–	inactive	–	inactive	inactive	inactive	inactive	–	inactive	inactive	inactive	inactive	inactive	inactive	inactive
NN=C(N)N	inactive	inactive	inactive	inactive	inactive	inactive	inactive	inactive	inactive	–	inactive	inactive	–	inactive	–	–	inactive	–	–	–
CCCCCCCCCCCCCl	inactive	inactive	–	inactive	inactive	–	inactive	inactive	inactive	inactive	inactive	inactive	–	inactive	inactive	inactive	inactive	inactive	inactive	inactive
CNC(=O)CSP(=S)(OC)OC	inactive	inactive	–	inactive	inactive	–	28.1 µM (active) and inactive	inactive	14.1 µM (active) and inactive	inactive	inactive	inactive	–	inactive	inactive	inactive	inactive	inactive	inactive	inactive
Oc1ccc(Cl)cc1Cl	inactive	inactive	–	inactive	inactive	–	inactive	–	inactive	inactive	inactive	inactive	–	inactive	–	–	inactive	inactive	inactive	inactive
C=CC(Cl)CCl (configuration not stated)	inactive	inactive	–	inactive	inactive	inactive	inactive	inactive	inactive	inactive	inactive	inactive	inactive	inactive	inactive	inactive	inactive	–	inactive	–
CC(C)Nc1nc(Cl)nc(NC(C)C)n1	inactive	inactive	–	inactive	inactive	–	inactive	inactive	0.768 µM (active)	inactive	inactive	inactive	–	inactive	inactive	inactive	inactive	inactive	inactive	inactive
C[N+](C)(C)C	inactive	inactive	–	inactive	inactive	–	inactive	inactive	inactive	–	inactive	inactive	–	inactive	inactive	inactive	inactive	inactive	–	inactive
